The list is a sample of the results.
aSyn UTR act: Activators via SNCA 5'UTR binding, MLPCN | activity score, % (tested at 7.5 µM), hits read low | 300,000 compounds, 7.1% hits | alpha-synuclein 5'UTR reporter, activators screen; in the data active means activity score below about -60%
Numbers without * were called inactive.

SMILES | aSyn UTR act
COc1ccc(C(=O)CSc2cc(C)[nH]c(=O)n2)cc1 | -85.6*
COc1cc(/C=N/Nc2ccccn2)ccc1OCC(C)C | -126.9*
Cc1cccc(C(=O)NNC(=O)c2ccc(Cl)cc2)c1O | -140.9*
COc1cccc(-c2noc(-c3cccs3)n2)c1 | -75.2*
COc1ccc(-c2noc(-c3cccc(Cl)c3)n2)cc1OC | -183.6*
NC(N)=N/N=C/c1ccc(OCc2ccccc2)c(OCc2ccccc2)c1 | 106.1
O=[N+]([O-])c1cccc(/C=N/Nc2cc(N3CCOCC3)ncn2)c1 | -90.0*
COc1ccc(Nc2oc(COc3ccccc3OC)nc2C#N)cc1 | 98.3
COc1cc(NC(=O)n2ncc3cc(Cl)ccc32)cc(OC)c1 | -185.9*
Cc1ccnc2nc(C(=O)Nc3cc(Cl)ccc3N3CCOCC3)nn12 | -77.0*
O=c1c(O)c(-c2cccs2)oc2ccc(Cl)cc12 | -74.9*
COc1ccc(/C=C2/SC(=S)N(CCC(=O)O)C2=O)cc1 | 97.5
COc1ccc2c(c1)sc1nc(-c3ccccc3)cn12 | 105.2
CC(C)Oc1ccc(Nc2ncnc3ccccc23)cc1 | -136.0*
Cc1cccc(C(=O)Nc2ccc(C(=O)/C=C/c3cccnc3)cc2)c1 | -98.3*
COc1cccc(-n2cc(-c3ccc(F)cc3)[nH]c2=S)c1 | -157.6*
O=Nc1c(-c2ccccc2)cc2ccccn12 | -211.2*
COc1cc(C(=O)Nc2nc3ccccc3[nH]2)cc(OC)c1OC | -75.6*
COC(=O)Nc1nc(-c2ccccc2)c(C(=O)c2ccccc2)s1 | 100.0
Cc1cc(C(=O)NC2CCC(C)CC2)c(C)o1 (stereo unspecified) | -109.5*
CC(C)c1ccc(N=C2NN=C(c3cccs3)CS2)cc1 | -145.3*
CCOc1cccc2cc(-c3csc(NC(=O)CCC(=O)NCCCN4CCC(C)CC4)n3)c(=O)oc12 | -76.2*
S=C(Nc1ccccc1)c1ccccn1 | -164.6*
COc1ccc(NC(=O)c2ccc(Br)o2)c([N+](=O)[O-])c1 | -109.5*
CC(=O)Nc1cccc(NC(=O)Nc2ccc(C)c(Cl)c2)c1 | -118.1*
SMILES | aSyn UTR act
CN(C)c1ccc(NC(=O)Nc2ccc3snnc3c2)cc1 | -115.1*
N=C1C(c2nc(-c3ccc(Cl)cc3)cs2)=C(O)CN1NC(=O)c1ccc(O)cc1 | -73.1*
C=CCn1c(=N)n(CC(=O)c2cccc([N+](=O)[O-])c2)c2ccccc21 | -77.0*
COc1ccccc1N1CCN(c2ccc(-c3ccccc3)nn2)CC1 | 79.0
NC(=O)c1c(NC(=O)c2ccc(F)cc2)sc2c1CCC2 | -184.4*
COc1cc2ccccc2cc1C(=O)Nc1ccc(C)cn1 | -86.8*
C#CCn1c(=NC(=O)c2cccs2)sc2cccc(OC)c21 | -97.4*
O=C1C2C3C=CC(CC3)C2C(=O)N1/N=C/c1c[nH]c2ccccc12 (stereo unspecified) | -91.7*
Cc1cc(C(=O)Nc2ccc([N+](=O)[O-])cn2)cs1 | -137.4*
C(=N\Nc1cc(N2CCCCC2)ncn1)/c1ccco1 | -129.1*
O=C(COc1ccccc1C(=O)c1cnn(-c2ccccc2)c1)Nc1ccccc1 | -72.6*
CCSc1nnc(NC(=O)c2csc(C)c2)s1 | -175.7*
Cn1c(SCc2ccc(F)cc2)nnc1-c1ccccn1 | -168.4*
CC1(C)CCC(=O)N2CC[C@H]3C[C@H](OC(=O)Nc4ccccc4)C[C@@H]1[C@H]32 | -115.8*
Cc1cccc(C(=O)Nc2ccccc2C(=O)OCC(=O)Nc2ccc(C#N)cc2)c1 | -100.0*
Cc1cc(N/N=C/c2ccccc2Br)nc2ccccc12 | -195.8*
O=[N+]([O-])c1cccc(NN=Nc2ccccc2)c1 | -129.5*
CCOC(=O)/C=C(\C)N1N=C(c2ccccc2)CC1c1ccccc1 (stereo unspecified) | -187.5*
Cc1c(OCC(=O)NCc2cccnc2)ccc2c3c(c(=O)oc12)CCC3 | -71.4*
Cc1cc(NC(=O)c2ccccc2Cl)no1 | -68.1*
COc1ccc(C(=O)Nc2nc3ccccc3c(=O)[nH]2)cc1 | -126.6*
Cc1nc(SCC(=O)c2cccs2)c2oc3ccccc3c2n1 | -133.8*
O=C(Cn1nnc(-c2ccc(NC(=O)c3ccccc3F)cc2)n1)NCc1ccc(F)cc1 | -65.8*
CCOc1ccc(C(=O)NC2=NCCS2)cc1 | -84.5*
CCc1ccccc1NC(=O)c1cc(-c2cccc(O)c2)on1 | -81.3*
SMILES | aSyn UTR act
C=CCNc1nc(-c2ccc(Cl)cc2)cs1 | -238.3*
c1cc(CSc2nnc(-c3ccc4c(c3)OCO4)o2)ccn1 | -85.9*
COCCNc1ncnc2c1cnn2-c1ccc(Cl)cc1 | -77.9*
CCOc1ccc(NC(=O)c2nccnc2CO)cc1 | -120.1*
COc1ccc(-c2noc(-c3ccccc3Cl)n2)cc1OC | -180.2*
CN(C)/C=C1\SC(=S)N(c2ccc(Br)cc2)C1=O | -99.8*
O=C(Nc1nc2ccccc2s1)c1ccc(OCC2CCCO2)cc1 (stereo unspecified) | -88.6*
COc1cccc(-c2nc3sc4c(c3c(=O)[nH]2)CCCCC4)c1 | -266.5*
CC(/C=N/NC(=O)c1ccccc1C)=C\c1ccccc1 | -136.3*
Cc1ccc(-c2nnc(SCc3ccccc3F)o2)cc1 | -80.6*
CCOc1cc(CNc2ccc3c(c2)CCC3)ccc1O | -118.6*
CCc1ccc2[nH]c3nc(C)cc(C)c3c(=O)c2c1 | -231.8*
N/C(=N\OC(=O)c1ccc(Br)cc1)c1ccncc1 | -109.9*
N#C/C(=C(/O)c1ccc(F)cc1)c1nc2ccccc2s1 | -136.0*
COc1ccc(OC)c(Nc2nc(-c3sc(NC(=O)c4ccccc4)nc3C)cs2)c1 | -243.7*
CCOc1cccc2sc(N(CCCN(C)C)C(=O)c3ccc(S(=O)(=O)N4CCc5ccccc5C4)cc3)nc12 | 58.4
Cc1cccc(CSc2ccc(-c3ccco3)nn2)c1 | -173.5*
O=C(Nc1ccccc1)N1CCc2ccccc2C1 | -126.3*
O=C(Nc1ccc2c(c1)OCO2)N1CCC(CO)(CC2CCCCO2)CC1 (stereo unspecified) | -90.9*
COc1cc2sc3ccc(-c4ccc5[nH]ccc5c4)cc3c(=O)c2cc1OC | -238.7*
CCOc1ccc(OCc2ccc(C(=O)N3CCCC(C)C3)cc2)cc1 (stereo unspecified) | -63.0*
Cc1c(C(=O)NCC2CCCO2)sc2nc(-c3ccc(F)cc3)cn12 (stereo unspecified) | -83.6*
COc1ccc(C(=O)/C(=C\c2sccc2C)c2nc3ccccc3o2)cc1 | -67.8*
O=C(Nc1nnc(-c2ccncc2)s1)Nc1ccccc1F | -102.5*
Cc1cnc(NC(=O)COc2ccccc2Cl)s1 | 82.0
SMILES | aSyn UTR act
Cc1ccccc1COc1ccc(/C=N/NC(=O)c2nnn(-c3nonc3N)c2CN2CCC(C)CC2)cc1 | -77.7*
O=C(Nc1sc2c(c1C(=O)NCc1ccco1)CCCC2)c1ccc2c(c1)OCO2 | -187.4*
CC(C)(C)C1CCC(OC(=O)c2cncc(Br)c2)CC1 (stereo unspecified) | -123.4*
Cc1ccc(Nc2ncnc3ccccc23)cc1 | -114.1*
O=C(Nc1ccc2c(c1)C(=O)NC2=O)c1ccc2ncsc2c1 | -62.6*
CCOC(=O)c1oc2ccccc2c1NC(=O)COc1ccc(F)cc1 | 61.2
Cc1cc(NC(=O)CSc2nc(-c3ccco3)cc(C(F)(F)F)n2)no1 | 68.9
COc1ccc2nc(SCC(=O)Nc3ccc4sc(C)nc4c3)c(C#N)cc2c1 | -147.8*

Screening data deposited in PubChem BioAssay by Broad Institute.
